Compound activity as filed in PubChem BioAssay.
CASP6 VEID inh – inhibitors of human caspase-6. P55212. purified caspase-6, Z-VEID-R110 cleavage fluorescence. inhibition, % at 12.5 µM. 350,000 compounds, 0.53% hits;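 active means mean inhibition across replicates at least about 35%, with every replicate also reaching that limit, limit read from the data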;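 further: 0% = median of neutral control wells and 100% = no fluorescence left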
Target sequence (P55212 24-179 limits assumed): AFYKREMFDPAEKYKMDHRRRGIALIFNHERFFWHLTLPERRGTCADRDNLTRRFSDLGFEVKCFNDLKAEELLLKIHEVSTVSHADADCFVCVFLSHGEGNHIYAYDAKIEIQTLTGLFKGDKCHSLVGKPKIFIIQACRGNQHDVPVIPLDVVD
Target sequence (P55212 194-293 limits assumed): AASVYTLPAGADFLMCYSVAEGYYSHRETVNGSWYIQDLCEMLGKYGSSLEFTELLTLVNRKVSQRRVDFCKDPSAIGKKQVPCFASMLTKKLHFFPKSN
UBC9 SUMO inh – blocks human SUMOylation mediated by UBC9. 290,000 compounds, 0.36% hits. P63279. HTRF SUMOylation assay, SAE1/SAE2 + UBC9, in vitro. inhibition, % at 35 µM; in the data active means inhibition above about 50%, passing the limit was not always enough
Target sequence (P63279 whole entry, looked up): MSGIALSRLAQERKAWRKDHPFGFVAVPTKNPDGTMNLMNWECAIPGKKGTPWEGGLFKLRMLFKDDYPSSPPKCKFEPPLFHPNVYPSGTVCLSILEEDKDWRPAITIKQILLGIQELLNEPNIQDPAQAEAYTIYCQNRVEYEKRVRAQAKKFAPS
SIRT5 block – inhibitors of human sirtuin-5 desuccinylase. Q9NXA8. Purified SirT5, succinyl-peptide AMC, trypsin-coupled fluorescence. inhibition, % at 15 µM. 330,000 compounds, 1.1% hits. AID 652115; in the data active means inhibition above about 15%
NSD2 HMT inh – inhibitors of human histone methyltransferase NSD2; O96028; NSD2 peptide methylation, AlphaScreen, 120 min; inhibition, % at 12.5 µM; 310,000 compounds, 0.54% hits; in the data active means inhibition above about 50%
Starred values were filed as active, the others as inactive; . = not tested or not shown; ! = a repeat was not active. The list is not random: actives were taken first. Their share in the collection is about 1.6%.

SMILES	CASP6 VEID inh	UBC9 SUMO inh	SIRT5 block	NSD2 HMT inh
O=C(COC(=O)c1ccc([N+](=O)[O-])o1)Nc1ncc(Cl)cc1Cl	61*	.	-3	19
Cn1c(C(=O)N2CCN(C(=O)c3ccco3)CC2)cc2c(=O)n3ccccc3nc21	.	58*	.	3
COc1ccc(S(=O)(=O)Nc2ccc3c(c2)CC(=O)N([C@H](C)CO)C[C@H](C)[C@@H](CN(C)S(=O)(=O)c2ccc(Cl)cc2)O3)cc1	0	.	13	.
COc1ccc(CNC(=O)C2CCN(S(=O)(=O)c3ccc4nc5c(c(C(=O)O)c4c3)CCCC5)CC2)cc1	54*	.	1	0
Cc1noc(C)c1NC(=O)Nc1ccc2c(c1)C(=O)N([C@@H](C)CO)C[C@@H](C)[C@H](CN(C)S(=O)(=O)c1c(C)noc1C)OCCCC[C@@H](C)O2	1	.	4	.
CCCN1C[C@@H](C)[C@H](OC)CN(C)C(=O)c2cc(NC(=O)c3ccc(F)cc3)ccc2OC[C@@H]1C	2	.	4	.
O=C(C[C@@H]1C[C@H]2c3cc(NC(=O)NC4CCCC4)ccc3O[C@H]2[C@@H](CO)O1)NCc1ccc(Oc2ccccc2)cc1	-2	.	2	.
CN1CCN(C2=C(NS(=O)(=O)c3cccs3)C(=O)c3ccccc3C2=O)CC1	47*	15	0	6
C[C@H](CO)N1C[C@H](C)[C@@H](CN(C)C(=O)Nc2ccc(F)cc2)Oc2cc(/C=C/c3ccccc3)ccc2S1(=O)=O	1	.	16*	.
O=C(C[C@@H]1CC[C@H](NC(=O)Nc2ccc3c(c2)OCO3)[C@@H](CO)O1)NCc1ccc(Cl)cc1	0	.	-3	.
CC(C)CC#Cc1ccc2c(c1)O[C@@H](CN(C)CC1CCOCC1)[C@H](C)CN([C@H](C)CO)S2(=O)=O	3	.	17*	.
COc1ccc(NC(=O)Nc2ccc3c(c2)C(=O)N([C@@H](C)CO)C[C@H](C)[C@@H](CN(C)Cc2ccccc2)OCCCC[C@H](C)O3)cc1	-4	.	20*	.
Cc1ccc(S(=O)(=O)N2C[C@@H]3CCCC[C@@H]3[C@@H](C)[C@H]2c2cn(Cc3ccccc3)c3ncccc23)cc1	-2	.	22*	.
O=C(C[C@@H]1CC[C@H](NC(=O)Nc2ccccc2F)[C@@H](CO)O1)NCc1ccc(F)cc1	3	.	0	.
COc1ccccc1NC(=O)N1CC(=O)N2[C@H](C1)[C@@H](c1ccc(C#Cc3ccccc3)cc1)[C@@H]2CO	0	.	8	.
Cc1ccc(C(=O)NCC(=O)N2CCC3(CC2)NCCc2[nH]cnc23)cc1C	-1	.	-1	4
Cc1ccc(S(=O)(=O)N(C)C[C@H]2OCCCC[C@H](C)Oc3ccc(NS(=O)(=O)c4ccc(F)cc4)cc3C(=O)N([C@@H](C)CO)C[C@@H]2C)cc1	-2	.	3	.
Cc1noc(C)c1NC(=O)Nc1ccc2c(c1)C(=O)N([C@@H](C)CO)C[C@@H](C)[C@@H](CN(C)C(=O)Nc1ccc(C(F)(F)F)cc1)O2	-1	.	4	.
COc1ccc(S(=O)(=O)N(C)C[C@@H]2OCCCC[C@H](C)Oc3ccc(NS(=O)(=O)c4cccs4)cc3C(=O)N([C@@H](C)CO)C[C@H]2C)cc1	-3	.	19*	.
C[C@@H]1CCCCO[C@H](CN(C)C(=O)C2CCCCC2)[C@H](C)CN([C@@H](C)CO)C(=O)c2cc(NC(=O)Nc3ccc4c(c3)OCO4)ccc2O1	-2	.	10	.
CCn1c(CSCc2ccccc2)n[nH]c1=S	-3	-10	37*	3
C/C(=N/Nc1ccccc1[N+](=O)[O-])c1ccc([N+](=O)[O-])cc1	2	6	1	-2
Cc1ccc(C(=O)O/N=C(\c2ccccc2)c2cccnc2)cc1	2	3	33*	50
C[C@@H]1CN([C@H](C)CO)C(=O)c2c(c3ccccc3n2C)-c2ccccc2CO[C@@H]1CN(C)C(=O)[C@H](C)c1ccccc1	1	.	9	.
COc1ccccc1C(=O)NNS(=O)(=O)c1ccc(F)cc1	1	-7	-1	-2
SMILES	CASP6 VEID inh	UBC9 SUMO inh	SIRT5 block	NSD2 HMT inh
O=C(C[C@@H]1C[C@@H]2c3cc(NC(=O)c4ccc5c(c4)OCO5)ccc3O[C@@H]2[C@H](CO)O1)NCc1cc(F)ccc1F	0	.	2	.
CCC(=O)N(C)C[C@H]1Oc2cc(-c3cccc(OC)c3)ccc2S(=O)(=O)N([C@@H](C)CO)C[C@H]1C	-1	.	-1	.
O=C(C1=C[C@@H](C2CCCCC2)C[C@@H](OCc2ccc(CO)cc2)O1)N1CCOCC1	2	14	0	.
Cc1ccc(NC(=O)C2C3C=CC4(O3)C2C(=O)N(CCCN2CCCC(C)C2)C4C(=O)NC2CCCCC2)cc1 (configuration not stated)	-7	9	17*	1
O=C(C[C@@H]1CC[C@@H](NS(=O)(=O)c2ccc(F)cc2)[C@H](CO)O1)NCCN1CCCCC1	.	.	-7	.
COc1ccc(CN(C)C[C@H]2Oc3ccc(NC(=O)CCCCCC(=O)Nc4ccccc4N)cc3CC(=O)N([C@H](C)CO)C[C@H]2C)cc1	-1	.	.	.
COc1ccc(C(=O)Nc2nnc(CC(=O)N/N=C/c3ccc(O)cc3O)s2)cc1	1	46	17*	-1
CCOc1ccc2c(c1)C(NC(C)=O)C(=O)N2CCN1CCOCC1 (configuration not stated)	55*	57*	1	.
C[C@H](CO)N1C[C@H](C)[C@@H](CN(C)Cc2ccc(-c3ccccc3)cc2)Oc2c(NC(=O)Nc3ccc(C(F)(F)F)cc3)cccc2C1=O	-3	.	2.6*	.
O=C(Cn1nc(-c2ccc(Cl)cc2)ccc1=O)NCC1CCCO1 (configuration not stated)	-1	4	19*	.
O=C(Nc1ccc(C(=O)O)cc1)/C(=C\c1ccco1)NC(=O)c1ccc(Br)cc1	10	.	24*	10
CCN(c1ccccc1)S(=O)(=O)c1ccc(OC)c(NC(=O)Cc2ccc(F)cc2)c1	-2	.	61*	25
Cc1ccc(NC2=C/C(=N/S(=O)(=O)c3cccs3)c3ccccc3C2=O)cc1	2	6	0	34
O=C(Nc1ccccc1)N1C[C@@H]2[C@H](c3ccccc31)[C@@H](CO)N2C(=O)c1ccccc1F	-2	.	-1	.
CN(C)Cc1cn(CC[C@@H]2CC[C@H](N)[C@H](CO)O2)nn1	0	.	21*	.
CCCCCC#CCC#CCC#CCC#CCCCC(=O)O	.	58*	.	.
O=C(C[C@H]1C[C@H]2c3cc(NC(=O)Nc4ccccc4F)ccc3O[C@H]2[C@H](CO)O1)NCC1CC1	-3	.	2	.
O=C(CC1C(=O)NCCN1CCCc1ccccc1)NCCc1ccccc1Cl (configuration not stated)	-1	11	15*	2
Cn1nccc1NC(=O)Nc1cccc(Br)c1	0	65*	-2	-1
C[C@H](CO)N1C[C@H](C)[C@@H](CN(C)S(=O)(=O)c2ccccc2)Oc2cc(-c3cccc(F)c3)ccc2S1(=O)=O	-1	.	7	.
N#C/C(=C\c1cn(Cc2ccc(F)cc2)c2ccccc12)C(=O)NCc1ccco1	.	51*	.	-2
O=C(CNS(=O)(=O)c1ccccc1)NCC(=O)N1CCCCC1	-1	1	15*	0
O=C(O)C1=C[C@H](c2coc3ccccc3c2=O)C[C@H](OCCCCO)O1	-4	16	16*!	.
C[C@H]1CN([C@@H](C)CO)C(=O)c2cc(NC(=O)c3ccncc3)ccc2O[C@@H]1CN(C)CC1CCCCC1	.	.	-1	.
Cc1cc(C(=O)Nc2ccc(Cl)cc2)c(C)n1-c1ccccc1	-1	88*	-1	14
COc1ccc(NC(=O)CSc2nc(N)c(C#N)cc2C#N)cc1	-1	-1	0	4
